Assay results reported in PubChem BioAssay (EPA / NIEHS).
The source made the active and inactive calls. Rule for the calls: active = hit-call score of the fitted dose curve at least 0.9, where 1 is the maximum; inactive = score below 0.9.

What follows are molecules tested against Transcriptional activator Myb (Homo sapiens) (UniProt P10242) (assay: ATG_Myb_CIS: Attagene CIS-FACTORIAL HepG2 Assay for human Myeloblastosis (Myb) Proto-Oncogene Transcription Factor (AID 2282986)). Details: HepG2 Attagene CIS-FACTORIAL Myb reporter transcription; actives raise or lower the signal.
Chain of Transcriptional activator Myb (Homo sapiens) (P10242 whole entry, looked up): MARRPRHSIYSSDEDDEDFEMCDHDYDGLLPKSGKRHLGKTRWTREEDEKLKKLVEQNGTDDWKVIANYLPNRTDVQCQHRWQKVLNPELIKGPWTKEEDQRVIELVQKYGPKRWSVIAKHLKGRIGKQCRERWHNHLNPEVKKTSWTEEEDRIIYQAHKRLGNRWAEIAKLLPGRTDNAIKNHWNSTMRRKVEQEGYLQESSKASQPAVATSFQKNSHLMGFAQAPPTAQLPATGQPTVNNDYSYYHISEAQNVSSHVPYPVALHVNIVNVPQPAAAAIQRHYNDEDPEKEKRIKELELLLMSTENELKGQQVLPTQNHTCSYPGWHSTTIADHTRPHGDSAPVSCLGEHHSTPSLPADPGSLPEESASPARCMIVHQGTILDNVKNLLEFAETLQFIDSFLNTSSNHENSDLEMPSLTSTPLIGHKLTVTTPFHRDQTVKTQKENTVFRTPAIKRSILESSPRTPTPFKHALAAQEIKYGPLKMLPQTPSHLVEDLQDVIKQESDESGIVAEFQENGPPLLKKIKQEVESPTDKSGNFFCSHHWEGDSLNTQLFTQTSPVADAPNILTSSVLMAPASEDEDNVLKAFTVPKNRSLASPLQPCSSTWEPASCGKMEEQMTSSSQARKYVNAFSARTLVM
Outline: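 Multiplexed cis-reporter system in HepG2: transient transfection, 24 h treatment, mRNA readout by RT-PCR and capillary electrophoresis. Both increases and decreases are scored versus DMSO negative control.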
With `CCOC(=O)[C@@H](C)Oc1ccc(Oc2nc3ccc(Cl)cc3o2)cc1` the outcome was “inactive”.
With `CCCCCCCCCCCCCCCC(=O)OC/C=C(C)/C=C/C=C(C)/C=C/C1=C(C)CCCC1(C)C` the outcome was “inactive”.
`CC(C)(C)OC(=O)c1ccc(O)cc1` was tested, and the outcome was “inactive”.
For `Cc1cc(S(=O)(=O)O)ccc1N=Nc1c(O)ccc2ccccc12`, the outcome was “inactive”.
With `C[C@H]1C[C@@H](O)CC(C)(C)C1` the outcome was “inactive”.
For `CCCCCCCCCCCCN1CCCCCC1=O`, the outcome was “inactive”.
In the case of `Cc1ccc(S(=O)(=O)Oc2ccc(N=Nc3ccc(-c4ccc(N=Nc5c(O)ccc6cc(S(=O)(=O)O)cc(S(=O)(=O)O)c56)c(C)c4)cc3C)cc2)cc1`, the outcome is reported as “inactive”.
In the case of `Cc1cc(CCC(=O)OCCOCCOCCOC(=O)CCc2cc(C)c(O)c(C(C)(C)C)c2)cc(C(C)(C)C)c1O`, the outcome is reported as “inactive”.
For `C=CC(C)(O)CCC=C(C)C` (stereo not given), the outcome was “inactive”.
`C[Si](C)(C)O[Si](C)(C)C` was tested, and the outcome was “inactive”.
In the case of `CCCCC(CC)COC(=O)c1ccc(O)cc1` (stereo not given), the outcome is reported as “inactive”.
In the case of `CN(C)CCOc1ccc(/C(=C(/CCCl)c2ccccc2)c2ccccc2)cc1`, the outcome is reported as “inactive”.
For `Nc1ccc2cc(S(=O)(=O)O)cc(O)c2c1N=Nc1ccccc1C(F)(F)F`, the outcome was “inactive”.
For `CCc1cc(Cc2cc(CC)cc(C(C)(C)C)c2O)c(O)c(C(C)(C)C)c1`, the outcome was “inactive”.
For `O=C(Nc1ccc2c(c1)Cc1ccccc1-2)C(F)(F)F`, the outcome was “inactive”.
In the case of `COC(=O)c1ccc(OC)cc1`, the outcome is reported as “inactive”.
For `CCCCCCC(O)CCCCCCCCCCC(=O)O` (stereo not given), the outcome was “inactive”.
In the case of `O=C(O)COCC(=O)O`, the outcome is reported as “inactive”.
With `OCc1cccc(Oc2ccccc2)c1` the outcome was “inactive”.
With `CN(C)CCOC(C)(c1ccccc1)c1ccccn1` (stereo not given) the outcome was “inactive”.
